Drawing on ChEMBL document CHEMBL1961873, “Compounds: GSK PKIS; Assays: Nanosyn kinase panel” (2012), this text covers inhibition for two compounds.

For assay [1], the target named is Protein kinase C gamma type (Homo sapiens) (UniProt P05129). Particulars: at 1 µM.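 Note: each value is an averaged percent inhibition of the enzyme.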
For assay [2], the target named is T1, Protein kinase C iota type (Homo sapiens) (UniProt P41743).
T1 sequence (whole entry): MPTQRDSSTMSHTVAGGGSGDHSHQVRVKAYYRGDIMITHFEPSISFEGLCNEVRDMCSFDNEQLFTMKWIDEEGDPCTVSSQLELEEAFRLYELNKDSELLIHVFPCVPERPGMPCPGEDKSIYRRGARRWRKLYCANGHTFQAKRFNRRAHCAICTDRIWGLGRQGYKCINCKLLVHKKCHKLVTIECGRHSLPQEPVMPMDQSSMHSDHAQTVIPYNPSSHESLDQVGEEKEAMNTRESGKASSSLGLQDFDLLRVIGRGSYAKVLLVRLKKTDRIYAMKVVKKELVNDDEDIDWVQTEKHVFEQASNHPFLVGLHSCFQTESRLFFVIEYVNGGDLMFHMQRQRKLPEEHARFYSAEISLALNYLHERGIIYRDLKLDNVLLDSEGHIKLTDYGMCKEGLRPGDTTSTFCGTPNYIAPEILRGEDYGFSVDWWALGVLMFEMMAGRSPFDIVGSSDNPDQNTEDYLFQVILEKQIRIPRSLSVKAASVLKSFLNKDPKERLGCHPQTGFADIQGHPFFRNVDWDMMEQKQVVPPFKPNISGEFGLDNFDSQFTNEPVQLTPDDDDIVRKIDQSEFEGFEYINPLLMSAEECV
Particulars: at 0.1 µM.

Assay [3] deals with T1, Protein kinase C iota type (Homo sapiens). As to conditions: at 1 µM.
For assay [4], the target named is Protein kinase C theta type (Homo sapiens) (UniProt Q04759). As to conditions: at 0.1 µM.
Assay [5] shares this target. As to conditions: at 1 µM.
For assay [6], the target named is Protein kinase C beta type (Homo sapiens) (UniProt P05771). As to conditions: at 0.1 µM.
For assay [7] the target is unchanged. As to conditions: at 1 µM.
In assay [8] the target is T2, Serine/threonine-protein kinase D1 (Homo sapiens) (UniProt Q15139).
T2 sequence (whole entry): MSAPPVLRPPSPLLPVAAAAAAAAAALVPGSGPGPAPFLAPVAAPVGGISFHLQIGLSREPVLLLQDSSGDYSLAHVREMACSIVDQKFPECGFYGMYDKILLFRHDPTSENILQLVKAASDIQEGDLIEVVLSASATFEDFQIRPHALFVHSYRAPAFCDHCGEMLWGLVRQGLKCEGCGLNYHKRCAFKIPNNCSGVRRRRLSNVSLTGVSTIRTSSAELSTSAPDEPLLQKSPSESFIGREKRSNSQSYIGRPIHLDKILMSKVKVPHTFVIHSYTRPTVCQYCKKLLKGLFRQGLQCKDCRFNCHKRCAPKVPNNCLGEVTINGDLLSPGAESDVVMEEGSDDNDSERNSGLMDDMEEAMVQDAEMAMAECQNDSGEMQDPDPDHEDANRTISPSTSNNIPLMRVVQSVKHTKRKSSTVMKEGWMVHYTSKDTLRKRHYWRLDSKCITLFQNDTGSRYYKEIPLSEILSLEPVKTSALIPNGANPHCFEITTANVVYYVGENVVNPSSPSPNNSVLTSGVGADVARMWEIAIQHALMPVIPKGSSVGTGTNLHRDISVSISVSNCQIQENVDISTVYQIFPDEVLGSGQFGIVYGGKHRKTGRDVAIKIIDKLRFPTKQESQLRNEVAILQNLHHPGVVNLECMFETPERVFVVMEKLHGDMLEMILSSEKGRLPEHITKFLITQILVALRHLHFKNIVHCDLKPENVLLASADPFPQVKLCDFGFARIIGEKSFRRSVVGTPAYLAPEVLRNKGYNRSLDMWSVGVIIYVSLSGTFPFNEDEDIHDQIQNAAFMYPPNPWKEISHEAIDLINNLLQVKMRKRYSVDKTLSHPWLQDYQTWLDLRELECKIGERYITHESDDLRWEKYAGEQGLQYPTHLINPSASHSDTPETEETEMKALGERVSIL
Particulars: at 0.1 µM.

The target of assay [9] is T2, Serine/threonine-protein kinase D1 (Homo sapiens). As to conditions: at 1 µM.
Assay [10] addresses T3, Serine/threonine-protein kinase D2 (Homo sapiens) (UniProt Q9BZL6).
T3 sequence (whole entry): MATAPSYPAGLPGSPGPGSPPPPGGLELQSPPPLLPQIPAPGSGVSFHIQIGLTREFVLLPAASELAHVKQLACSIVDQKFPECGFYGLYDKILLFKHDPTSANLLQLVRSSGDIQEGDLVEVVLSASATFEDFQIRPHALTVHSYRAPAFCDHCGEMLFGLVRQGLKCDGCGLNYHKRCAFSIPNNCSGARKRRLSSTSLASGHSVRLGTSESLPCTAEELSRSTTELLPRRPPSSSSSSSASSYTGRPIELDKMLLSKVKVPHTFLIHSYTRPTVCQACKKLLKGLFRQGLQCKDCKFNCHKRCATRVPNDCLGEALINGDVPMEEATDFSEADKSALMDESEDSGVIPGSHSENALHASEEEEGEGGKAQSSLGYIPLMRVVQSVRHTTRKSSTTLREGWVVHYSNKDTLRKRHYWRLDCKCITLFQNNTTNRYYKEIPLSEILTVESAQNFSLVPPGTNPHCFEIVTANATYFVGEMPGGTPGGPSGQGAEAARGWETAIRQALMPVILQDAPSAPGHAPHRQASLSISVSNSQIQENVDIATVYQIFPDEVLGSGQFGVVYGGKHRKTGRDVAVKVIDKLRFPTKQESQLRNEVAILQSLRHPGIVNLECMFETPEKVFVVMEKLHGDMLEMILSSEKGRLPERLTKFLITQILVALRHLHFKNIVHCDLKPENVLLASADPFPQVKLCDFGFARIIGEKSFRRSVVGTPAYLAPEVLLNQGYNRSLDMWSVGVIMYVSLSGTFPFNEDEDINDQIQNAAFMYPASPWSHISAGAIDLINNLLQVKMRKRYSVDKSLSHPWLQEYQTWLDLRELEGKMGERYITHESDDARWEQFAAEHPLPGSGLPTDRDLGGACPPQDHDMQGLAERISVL
As to conditions: at 0.1 µM.

Assay [11] has as its target T3, Serine/threonine-protein kinase D2 (Homo sapiens). As to conditions: at 1 µM.
For assay [12], the target named is T4, Serine/threonine-protein kinase D3 (Homo sapiens) (UniProt O94806).
T4 sequence (whole entry): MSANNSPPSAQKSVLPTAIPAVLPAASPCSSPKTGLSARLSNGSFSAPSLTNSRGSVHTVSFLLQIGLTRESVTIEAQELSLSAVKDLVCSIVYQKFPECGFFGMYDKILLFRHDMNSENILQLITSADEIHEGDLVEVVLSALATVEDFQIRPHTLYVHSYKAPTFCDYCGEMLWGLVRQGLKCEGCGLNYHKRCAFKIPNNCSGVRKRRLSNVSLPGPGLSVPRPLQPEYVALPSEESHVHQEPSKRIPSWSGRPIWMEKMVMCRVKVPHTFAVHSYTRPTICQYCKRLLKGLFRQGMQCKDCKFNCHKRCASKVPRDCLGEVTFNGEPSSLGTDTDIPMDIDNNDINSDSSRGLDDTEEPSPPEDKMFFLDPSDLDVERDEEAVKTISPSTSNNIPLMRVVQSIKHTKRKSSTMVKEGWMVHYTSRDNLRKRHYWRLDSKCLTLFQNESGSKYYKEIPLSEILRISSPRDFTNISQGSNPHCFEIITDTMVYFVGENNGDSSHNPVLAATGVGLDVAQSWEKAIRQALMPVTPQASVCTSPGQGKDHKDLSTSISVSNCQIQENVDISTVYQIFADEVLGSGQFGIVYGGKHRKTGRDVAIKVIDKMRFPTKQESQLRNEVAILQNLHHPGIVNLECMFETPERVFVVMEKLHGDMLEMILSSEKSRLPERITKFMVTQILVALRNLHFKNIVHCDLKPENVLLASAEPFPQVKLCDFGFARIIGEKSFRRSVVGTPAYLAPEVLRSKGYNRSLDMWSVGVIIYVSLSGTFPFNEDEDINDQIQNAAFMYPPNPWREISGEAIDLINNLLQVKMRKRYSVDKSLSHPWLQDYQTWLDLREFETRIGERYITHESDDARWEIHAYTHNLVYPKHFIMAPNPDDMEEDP
Particulars: at 0.1 µM.

In assay [13] the target is T4, Serine/threonine-protein kinase D3 (Homo sapiens). As to conditions: at 1 µM.
The target in assay [14] is T5, cGMP-dependent protein kinase 1 (Homo sapiens) (UniProt Q13976).
T5 sequence (whole entry): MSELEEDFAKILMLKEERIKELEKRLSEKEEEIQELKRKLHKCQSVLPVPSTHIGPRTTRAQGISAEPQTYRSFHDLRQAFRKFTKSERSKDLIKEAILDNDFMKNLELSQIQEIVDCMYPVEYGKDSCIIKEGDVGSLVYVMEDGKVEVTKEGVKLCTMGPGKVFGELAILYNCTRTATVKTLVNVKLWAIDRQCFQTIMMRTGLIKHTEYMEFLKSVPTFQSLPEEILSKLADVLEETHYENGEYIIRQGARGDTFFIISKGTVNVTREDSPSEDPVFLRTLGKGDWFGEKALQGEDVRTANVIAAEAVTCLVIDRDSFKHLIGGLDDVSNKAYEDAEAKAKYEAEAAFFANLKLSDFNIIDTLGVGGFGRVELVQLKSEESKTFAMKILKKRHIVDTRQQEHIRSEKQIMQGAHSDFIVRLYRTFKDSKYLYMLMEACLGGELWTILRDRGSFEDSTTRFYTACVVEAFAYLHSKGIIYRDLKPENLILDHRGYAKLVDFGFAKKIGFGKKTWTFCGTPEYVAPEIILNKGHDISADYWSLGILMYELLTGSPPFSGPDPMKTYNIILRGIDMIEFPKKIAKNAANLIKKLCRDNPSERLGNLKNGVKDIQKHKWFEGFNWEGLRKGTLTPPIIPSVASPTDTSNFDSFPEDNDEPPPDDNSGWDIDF
As to conditions: at 0.1 µM.

Assay [15] has as its target T5, cGMP-dependent protein kinase 1 (Homo sapiens). Particulars: at 1 µM.
Assay [16] addresses T6, cGMP-dependent protein kinase 2 (Homo sapiens) (UniProt Q13237).
T6 sequence (whole entry): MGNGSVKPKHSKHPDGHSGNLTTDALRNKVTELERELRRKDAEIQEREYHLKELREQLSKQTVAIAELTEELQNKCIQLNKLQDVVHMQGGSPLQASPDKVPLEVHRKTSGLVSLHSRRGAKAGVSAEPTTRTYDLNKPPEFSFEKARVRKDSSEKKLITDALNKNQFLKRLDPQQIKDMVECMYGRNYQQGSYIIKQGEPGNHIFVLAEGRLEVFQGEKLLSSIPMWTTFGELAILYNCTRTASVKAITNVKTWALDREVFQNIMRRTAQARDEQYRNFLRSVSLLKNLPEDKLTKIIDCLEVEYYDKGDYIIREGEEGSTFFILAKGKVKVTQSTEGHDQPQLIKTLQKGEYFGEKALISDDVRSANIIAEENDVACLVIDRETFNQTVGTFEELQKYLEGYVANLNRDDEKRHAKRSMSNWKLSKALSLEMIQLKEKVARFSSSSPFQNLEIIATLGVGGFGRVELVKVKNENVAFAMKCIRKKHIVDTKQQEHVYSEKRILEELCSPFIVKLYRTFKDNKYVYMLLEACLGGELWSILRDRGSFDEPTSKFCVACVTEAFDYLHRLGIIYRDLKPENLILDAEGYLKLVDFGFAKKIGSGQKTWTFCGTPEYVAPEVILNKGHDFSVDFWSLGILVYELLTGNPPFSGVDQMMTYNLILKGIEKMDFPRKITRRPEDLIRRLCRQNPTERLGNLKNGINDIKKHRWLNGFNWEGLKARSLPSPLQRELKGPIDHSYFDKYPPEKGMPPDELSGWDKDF
As to conditions: at 0.1 µM.

For assay [17], the target named is T6, cGMP-dependent protein kinase 2 (Homo sapiens). As to conditions: at 1 µM.
Assay [18] addresses T7, cAMP-dependent protein kinase catalytic subunit PRKX (Homo sapiens) (UniProt P51817).
T7 sequence (whole entry): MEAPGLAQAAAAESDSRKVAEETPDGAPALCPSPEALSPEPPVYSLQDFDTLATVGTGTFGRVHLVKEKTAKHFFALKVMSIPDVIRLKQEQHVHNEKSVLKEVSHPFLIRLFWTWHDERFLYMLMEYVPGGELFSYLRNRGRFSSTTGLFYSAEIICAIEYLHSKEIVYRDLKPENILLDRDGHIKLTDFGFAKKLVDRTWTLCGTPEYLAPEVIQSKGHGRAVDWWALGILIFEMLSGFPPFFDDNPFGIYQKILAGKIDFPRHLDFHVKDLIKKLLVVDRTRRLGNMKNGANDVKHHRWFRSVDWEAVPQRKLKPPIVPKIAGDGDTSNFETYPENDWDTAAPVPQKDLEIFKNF
As to conditions: at 0.1 µM.

Assay [19] addresses T7, cAMP-dependent protein kinase catalytic subunit PRKX (Homo sapiens). As to conditions: at 1 µM.
Assay [20] has as its target Rho-associated protein kinase 1 (Homo sapiens) (UniProt Q13464). Particulars: at 0.1 µM.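 Note: values are mean percent inhibition of ROCK1.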

Chain of Protein kinase C beta type (Homo sapiens) (P05771 2-671 limits assumed): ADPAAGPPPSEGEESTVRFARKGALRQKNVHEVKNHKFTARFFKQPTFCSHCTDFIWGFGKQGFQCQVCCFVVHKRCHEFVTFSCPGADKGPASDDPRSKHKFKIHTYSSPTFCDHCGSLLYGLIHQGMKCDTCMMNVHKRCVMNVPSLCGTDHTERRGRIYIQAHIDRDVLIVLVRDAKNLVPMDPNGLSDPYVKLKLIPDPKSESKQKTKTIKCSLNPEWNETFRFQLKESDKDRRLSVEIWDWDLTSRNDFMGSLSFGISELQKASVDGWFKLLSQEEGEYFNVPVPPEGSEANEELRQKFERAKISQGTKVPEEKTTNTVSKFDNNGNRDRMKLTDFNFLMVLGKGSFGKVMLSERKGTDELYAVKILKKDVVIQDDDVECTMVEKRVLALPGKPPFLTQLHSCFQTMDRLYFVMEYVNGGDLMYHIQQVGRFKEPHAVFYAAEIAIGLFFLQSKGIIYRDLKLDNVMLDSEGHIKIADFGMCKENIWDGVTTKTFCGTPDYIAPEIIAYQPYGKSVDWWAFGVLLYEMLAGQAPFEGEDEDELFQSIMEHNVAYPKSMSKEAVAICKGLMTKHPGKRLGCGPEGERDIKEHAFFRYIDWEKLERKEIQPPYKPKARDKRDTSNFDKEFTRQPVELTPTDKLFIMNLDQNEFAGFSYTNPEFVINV
Chain of Protein kinase C theta type (Homo sapiens) (Q04759 whole entry, looked up): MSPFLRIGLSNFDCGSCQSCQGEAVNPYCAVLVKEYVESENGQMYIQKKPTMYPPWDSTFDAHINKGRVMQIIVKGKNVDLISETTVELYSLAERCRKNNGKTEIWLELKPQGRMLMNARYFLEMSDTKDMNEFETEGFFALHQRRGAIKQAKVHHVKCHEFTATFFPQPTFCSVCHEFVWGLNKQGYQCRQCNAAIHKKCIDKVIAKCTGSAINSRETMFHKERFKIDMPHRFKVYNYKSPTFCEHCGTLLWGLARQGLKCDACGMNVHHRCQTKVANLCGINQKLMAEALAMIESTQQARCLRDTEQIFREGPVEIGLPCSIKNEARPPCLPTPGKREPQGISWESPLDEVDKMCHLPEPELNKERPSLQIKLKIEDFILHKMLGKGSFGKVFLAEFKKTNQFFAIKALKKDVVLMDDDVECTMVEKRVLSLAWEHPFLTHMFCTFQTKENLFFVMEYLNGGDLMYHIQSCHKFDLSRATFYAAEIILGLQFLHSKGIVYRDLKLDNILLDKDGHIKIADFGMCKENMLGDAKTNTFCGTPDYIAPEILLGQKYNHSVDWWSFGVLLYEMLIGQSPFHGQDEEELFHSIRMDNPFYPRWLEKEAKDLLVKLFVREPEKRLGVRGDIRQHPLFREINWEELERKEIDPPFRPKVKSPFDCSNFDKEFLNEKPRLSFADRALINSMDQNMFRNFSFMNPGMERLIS
Chain of Rho-associated protein kinase 1 (Homo sapiens) (Q13464 2-1354 limits assumed): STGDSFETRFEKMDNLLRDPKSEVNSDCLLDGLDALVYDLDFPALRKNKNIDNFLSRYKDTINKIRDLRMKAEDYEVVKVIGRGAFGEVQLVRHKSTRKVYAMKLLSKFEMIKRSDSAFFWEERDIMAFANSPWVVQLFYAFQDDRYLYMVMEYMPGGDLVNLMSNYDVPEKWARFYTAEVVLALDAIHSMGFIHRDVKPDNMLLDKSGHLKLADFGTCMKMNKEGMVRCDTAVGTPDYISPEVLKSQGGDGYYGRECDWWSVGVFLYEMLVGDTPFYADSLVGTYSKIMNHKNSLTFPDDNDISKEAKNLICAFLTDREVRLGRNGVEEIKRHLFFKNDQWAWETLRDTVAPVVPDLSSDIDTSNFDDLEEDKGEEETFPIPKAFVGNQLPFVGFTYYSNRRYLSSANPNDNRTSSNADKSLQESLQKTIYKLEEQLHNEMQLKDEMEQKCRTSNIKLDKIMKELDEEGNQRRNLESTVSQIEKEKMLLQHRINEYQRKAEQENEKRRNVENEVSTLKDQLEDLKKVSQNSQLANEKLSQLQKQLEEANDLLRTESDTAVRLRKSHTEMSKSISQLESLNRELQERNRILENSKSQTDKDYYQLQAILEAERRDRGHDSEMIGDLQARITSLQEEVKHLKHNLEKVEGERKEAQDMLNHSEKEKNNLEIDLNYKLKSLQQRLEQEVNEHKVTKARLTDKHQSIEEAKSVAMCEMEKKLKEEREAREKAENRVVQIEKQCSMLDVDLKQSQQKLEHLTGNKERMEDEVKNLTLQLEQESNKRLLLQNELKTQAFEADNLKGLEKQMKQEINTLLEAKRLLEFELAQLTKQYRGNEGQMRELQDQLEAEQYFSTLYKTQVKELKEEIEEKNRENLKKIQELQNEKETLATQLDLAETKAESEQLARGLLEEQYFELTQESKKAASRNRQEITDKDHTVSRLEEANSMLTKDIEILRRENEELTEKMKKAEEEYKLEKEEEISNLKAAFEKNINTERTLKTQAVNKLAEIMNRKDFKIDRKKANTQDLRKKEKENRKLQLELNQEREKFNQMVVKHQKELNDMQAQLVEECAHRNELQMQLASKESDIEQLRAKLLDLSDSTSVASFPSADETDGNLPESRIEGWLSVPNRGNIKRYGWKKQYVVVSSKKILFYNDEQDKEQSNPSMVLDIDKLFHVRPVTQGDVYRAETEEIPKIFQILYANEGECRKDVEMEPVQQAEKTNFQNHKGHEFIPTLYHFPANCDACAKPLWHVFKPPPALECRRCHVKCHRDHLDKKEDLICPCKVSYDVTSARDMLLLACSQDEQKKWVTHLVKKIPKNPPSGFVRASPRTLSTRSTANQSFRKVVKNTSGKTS

On to `O=C1Nc2ccccc2/C1=C1\CCc2cc(O)ccc21`, for which the inhibition in assay [1] was 2.98%; in assay [2] it was 2.01%; in [3] it was 4.09%; in assay [4] it was 2.42%; in [5], 4.05%; in [6], 1.94%. The inhibition came out at 1.69% in assay [7]; 5.09% in assay [8]; 18.2% in assay [9]; 6.34% in assay [10]; 15.4% in [11]; 6.3% in assay [12]. The inhibition is 11.8% in assay [13]; 3.61% in assay [14]; 8.21% in assay [15]; 4.25% in [16]; 16.7% in assay [17]; 2.86% in assay [18]. The inhibition in [19] was 3.03%; in [20], 1.2%.
For `CS(=O)(=O)Nc1ccc(-c2cc(-c3ccccc3)cc(C(N)=O)c2N)cc1`, the inhibition is 1.39% in assay [1]; 1.17% in assay [2]; 1.73% in assay [3]; 0.69% in assay [4]; 0.71% in assay [5]; 0.99% in assay [6]. Also, the inhibition in assay [7] was found to be 1.98%; in [8] it was 1.67%; in assay [9] it was 1.98%; in assay [10], 0.22%; in assay [11], 1.14%; in assay [12] it was 1.65%. Further, the inhibition was 2.57% in assay [13]; 2.68% in [14]; 2.84% in [15]; 1.37% in [16]; 2.4% in [17]; 1.16% in [18]. In addition, the inhibition was 1.26% in [19] and 1.5% in assay [20].

Broadly, the inhibition is the relative decrease from the control value, in per cent. Read a high inhibition as a strong effect.
